Common to all, as to test: DAPPL (digital affinity profiling via proximity ligation, sequencing); 10 mM Tris-HCl pH 7.5, 50 mM NaCl, 1 mM DTT, 4% glycerol, room temperature, 30 min; GST-TFs on glutathione beads, 16-mer random dsDNA library, 0.1% formaldehyde crosslink after washing; high values mean tight binding
What all share (conditions): protein: recombinant; tags: N-terminal GST; dsDNA, one strand shown

One experiment concerns the target T1, FLI1 (Homo sapiens, UniProt Q01543 1-452).
T1 sequence: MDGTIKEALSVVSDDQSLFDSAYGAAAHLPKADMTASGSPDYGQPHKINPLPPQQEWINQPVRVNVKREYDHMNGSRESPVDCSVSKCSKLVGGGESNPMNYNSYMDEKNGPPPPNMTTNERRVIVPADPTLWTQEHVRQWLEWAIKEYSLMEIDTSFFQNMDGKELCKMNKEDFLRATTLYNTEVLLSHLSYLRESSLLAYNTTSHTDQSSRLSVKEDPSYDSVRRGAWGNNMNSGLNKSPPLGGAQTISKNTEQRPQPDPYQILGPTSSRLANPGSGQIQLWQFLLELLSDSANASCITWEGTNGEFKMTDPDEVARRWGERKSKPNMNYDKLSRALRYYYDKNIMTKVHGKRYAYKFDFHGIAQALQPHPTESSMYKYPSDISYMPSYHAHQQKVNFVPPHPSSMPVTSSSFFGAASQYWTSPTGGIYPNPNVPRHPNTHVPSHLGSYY
The gist of the method:
(§1)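 Human transcription factors were made in yeast as GST fusions, captured on glutathione beads and barcoded with DNA. With a tag-only sample included, the pool was incubated with 200 nmole of a random double-stranded 16-mer DNA library in Tris/NaCl/DTT/glycerol buffer at room temperature for 30 min, then crosslinked with 0.1% formaldehyde after washing, ligated by proximity, amplified and sequenced. For binding signal, each hexamer's read frequency for a factor is divided by its frequency for the tag-only sample.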

A further experiment concerns the target T2, ELK1 (Homo sapiens, UniProt P19419 1-428).
T2 sequence: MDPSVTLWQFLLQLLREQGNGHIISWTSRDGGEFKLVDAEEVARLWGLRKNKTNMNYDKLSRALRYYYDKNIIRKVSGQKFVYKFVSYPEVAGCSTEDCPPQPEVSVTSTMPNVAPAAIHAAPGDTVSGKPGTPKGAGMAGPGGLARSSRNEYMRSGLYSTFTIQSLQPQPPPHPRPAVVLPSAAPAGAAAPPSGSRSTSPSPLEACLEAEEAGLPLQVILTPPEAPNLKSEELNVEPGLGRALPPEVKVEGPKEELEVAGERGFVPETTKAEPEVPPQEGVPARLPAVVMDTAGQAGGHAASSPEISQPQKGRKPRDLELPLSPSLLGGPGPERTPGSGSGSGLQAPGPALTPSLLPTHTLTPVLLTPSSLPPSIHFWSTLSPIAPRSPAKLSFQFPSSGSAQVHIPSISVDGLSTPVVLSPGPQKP
The gist of the method:
as §1

The target in another experiment is T3, GABPA (Homo sapiens, UniProt Q06546 1-454).
T3 sequence: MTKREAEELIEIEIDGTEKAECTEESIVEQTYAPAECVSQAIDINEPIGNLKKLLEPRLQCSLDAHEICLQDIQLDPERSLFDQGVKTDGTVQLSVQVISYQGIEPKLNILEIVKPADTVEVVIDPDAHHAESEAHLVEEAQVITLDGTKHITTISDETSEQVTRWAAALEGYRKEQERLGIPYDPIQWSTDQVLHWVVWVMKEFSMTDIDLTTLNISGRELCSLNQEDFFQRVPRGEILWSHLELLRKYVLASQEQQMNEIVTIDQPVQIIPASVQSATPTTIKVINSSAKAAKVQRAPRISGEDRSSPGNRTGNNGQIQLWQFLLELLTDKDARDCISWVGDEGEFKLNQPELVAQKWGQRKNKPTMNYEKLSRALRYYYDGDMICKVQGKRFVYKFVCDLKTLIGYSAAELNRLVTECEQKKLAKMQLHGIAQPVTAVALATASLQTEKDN
The gist of the method:
as §1

A further experiment deals with T4, ERG (Homo sapiens, UniProt P11308 1-479).
T4 sequence: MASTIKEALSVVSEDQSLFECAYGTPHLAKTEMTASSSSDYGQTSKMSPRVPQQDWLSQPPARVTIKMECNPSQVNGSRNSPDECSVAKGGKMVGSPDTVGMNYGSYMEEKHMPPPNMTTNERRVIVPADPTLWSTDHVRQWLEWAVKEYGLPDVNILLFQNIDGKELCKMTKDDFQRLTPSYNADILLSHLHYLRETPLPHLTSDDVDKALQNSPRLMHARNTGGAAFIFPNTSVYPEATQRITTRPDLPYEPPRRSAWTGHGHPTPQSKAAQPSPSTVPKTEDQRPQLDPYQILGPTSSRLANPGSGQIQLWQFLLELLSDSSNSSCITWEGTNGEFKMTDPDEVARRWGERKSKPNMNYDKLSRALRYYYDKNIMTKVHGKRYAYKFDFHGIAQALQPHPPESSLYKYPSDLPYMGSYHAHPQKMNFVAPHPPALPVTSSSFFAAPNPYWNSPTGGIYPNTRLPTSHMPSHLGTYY
In short, it runs like this: as §1

Another experiment deals with ELF1 (Homo sapiens, UniProt P32519 1-619). In short, it runs like this: as §1
The next experiment concerns the target T5, EHF (Homo sapiens, UniProt Q9NZC4 1-300).
T5 sequence: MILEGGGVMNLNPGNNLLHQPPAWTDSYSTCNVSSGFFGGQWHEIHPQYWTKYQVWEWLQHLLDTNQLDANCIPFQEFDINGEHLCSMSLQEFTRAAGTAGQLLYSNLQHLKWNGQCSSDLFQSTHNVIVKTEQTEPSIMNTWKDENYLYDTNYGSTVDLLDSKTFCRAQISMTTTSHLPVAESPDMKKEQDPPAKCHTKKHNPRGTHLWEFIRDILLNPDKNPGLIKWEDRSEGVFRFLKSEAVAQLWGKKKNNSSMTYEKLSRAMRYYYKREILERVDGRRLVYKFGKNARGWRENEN
In short, it runs like this:
as §1

The next experiment addresses SPI1 (Homo sapiens, UniProt P17947 1-270). In short, it runs like this: as §1
The target of the next experiment is SPIB (Homo sapiens, UniProt Q01892 1-262). In short, it runs like this: as §1
The target in a further experiment is T6, ELK3 (Homo sapiens, UniProt P41970 1-407).
T6 sequence: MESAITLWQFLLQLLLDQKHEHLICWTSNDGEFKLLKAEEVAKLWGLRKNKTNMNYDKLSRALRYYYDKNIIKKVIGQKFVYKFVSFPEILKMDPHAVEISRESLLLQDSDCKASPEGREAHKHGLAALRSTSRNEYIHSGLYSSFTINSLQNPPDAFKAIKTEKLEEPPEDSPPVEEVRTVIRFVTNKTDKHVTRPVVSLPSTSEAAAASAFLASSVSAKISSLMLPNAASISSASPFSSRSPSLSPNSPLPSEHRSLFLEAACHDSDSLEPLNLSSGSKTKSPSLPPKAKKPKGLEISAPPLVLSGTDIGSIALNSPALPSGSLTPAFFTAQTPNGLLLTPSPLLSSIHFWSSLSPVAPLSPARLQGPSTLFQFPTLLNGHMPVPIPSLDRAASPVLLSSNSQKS
The gist of the method: as §1

Results on 7 sequences are retold here after publication PMC7862700, “An all-to-all approach to the identification of sequence-specific readers for epigenetic DNA modifications on cytosine”.

Chain of SPIB (Q01892 whole entry): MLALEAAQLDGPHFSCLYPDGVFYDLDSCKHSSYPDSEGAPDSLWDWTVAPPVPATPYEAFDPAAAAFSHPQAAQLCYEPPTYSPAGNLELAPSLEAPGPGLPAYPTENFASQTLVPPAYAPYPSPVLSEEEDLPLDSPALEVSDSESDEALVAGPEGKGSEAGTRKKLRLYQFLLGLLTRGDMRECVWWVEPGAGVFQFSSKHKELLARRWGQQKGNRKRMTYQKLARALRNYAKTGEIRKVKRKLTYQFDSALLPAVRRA
Chain of ELF1 (P32519 whole entry): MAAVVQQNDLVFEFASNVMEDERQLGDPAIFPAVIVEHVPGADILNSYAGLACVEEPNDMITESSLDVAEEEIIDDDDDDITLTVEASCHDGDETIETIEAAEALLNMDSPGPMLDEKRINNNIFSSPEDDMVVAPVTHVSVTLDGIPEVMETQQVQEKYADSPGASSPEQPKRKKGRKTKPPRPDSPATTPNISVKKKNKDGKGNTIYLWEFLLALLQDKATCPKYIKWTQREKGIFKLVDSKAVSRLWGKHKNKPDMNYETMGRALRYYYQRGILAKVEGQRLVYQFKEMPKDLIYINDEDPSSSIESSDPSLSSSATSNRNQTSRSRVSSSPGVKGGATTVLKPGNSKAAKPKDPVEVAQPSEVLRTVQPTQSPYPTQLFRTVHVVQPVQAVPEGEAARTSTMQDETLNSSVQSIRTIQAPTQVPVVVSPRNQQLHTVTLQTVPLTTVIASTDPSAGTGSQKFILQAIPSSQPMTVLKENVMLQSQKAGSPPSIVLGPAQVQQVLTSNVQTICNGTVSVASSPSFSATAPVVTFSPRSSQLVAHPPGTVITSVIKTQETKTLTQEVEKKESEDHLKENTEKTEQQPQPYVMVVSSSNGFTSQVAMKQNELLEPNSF

For the sequence CTCACC, the binding signal with FLI1 was 1.26 fold enrichment (6-mer frequency, TF over GST control); with ELK1 it was 1.32 fold enrichment (6-mer frequency, TF over GST control); with GABPA it was 1.32 fold enrichment (6-mer frequency, TF over GST control); in the experiment with ERG, 1.13 fold enrichment (6-mer frequency, TF over GST control); in the experiment with ELF1 it was 1.2 fold enrichment (6-mer frequency, TF over GST control); with EHF it was 1.24 fold enrichment (6-mer frequency, TF over GST control). The binding signal was 1.24 fold enrichment (6-mer frequency, TF over GST control) with SPI1; 1.34 fold enrichment (6-mer frequency, TF over GST control) in the experiment with SPIB; 1.3 fold enrichment (6-mer frequency, TF over GST control) with ELK3.

Turning to GCCGAT, the binding signal with FLI1 was 1.14 fold enrichment (6-mer frequency, TF over GST control); in the experiment with ELK1, 1.09 fold enrichment (6-mer frequency, TF over GST control); with GABPA, 1.21 fold enrichment (6-mer frequency, TF over GST control); with ERG, 1.03 fold enrichment (6-mer frequency, TF over GST control); with ELF1, 1.03 fold enrichment (6-mer frequency, TF over GST control); with EHF, 1.01 fold enrichment (6-mer frequency, TF over GST control). The binding signal with SPI1 was 1.12 fold enrichment (6-mer frequency, TF over GST control); with SPIB, 1.07 fold enrichment (6-mer frequency, TF over GST control); in the experiment with ELK3, 1.08 fold enrichment (6-mer frequency, TF over GST control).

Consider CTTGAC, for which the binding signal is 1.17 fold enrichment (6-mer frequency, TF over GST control) with FLI1; 1.3 fold enrichment (6-mer frequency, TF over GST control) in the experiment with ELK1; 1.3 fold enrichment (6-mer frequency, TF over GST control) with GABPA; 1.2 fold enrichment (6-mer frequency, TF over GST control) with ERG; 1.2 fold enrichment (6-mer frequency, TF over GST control) with ELF1; 1.14 fold enrichment (6-mer frequency, TF over GST control) with EHF. In addition, the binding signal in the experiment with SPI1 was 1.18 fold enrichment (6-mer frequency, TF over GST control); in the experiment with SPIB, 1.19 fold enrichment (6-mer frequency, TF over GST control); with ELK3, 1.23 fold enrichment (6-mer frequency, TF over GST control).

With TCTCCG, the binding signal with FLI1 is 1.51 fold enrichment (6-mer frequency, TF over GST control); in the experiment with ELK1, 1.49 fold enrichment (6-mer frequency, TF over GST control); with GABPA, 1.57 fold enrichment (6-mer frequency, TF over GST control); in the experiment with ERG, 1.42 fold enrichment (6-mer frequency, TF over GST control); in the experiment with ELF1, 1.6 fold enrichment (6-mer frequency, TF over GST control); with EHF it was 1.57 fold enrichment (6-mer frequency, TF over GST control). The binding signal is 1.54 fold enrichment (6-mer frequency, TF over GST control) in the experiment with SPI1; 1.52 fold enrichment (6-mer frequency, TF over GST control) with SPIB; 1.38 fold enrichment (6-mer frequency, TF over GST control) with ELK3.

For CGCACT, the binding signal is 1.12 fold enrichment (6-mer frequency, TF over GST control) with FLI1; 1.33 fold enrichment (6-mer frequency, TF over GST control) in the experiment with ELK1; 1.28 fold enrichment (6-mer frequency, TF over GST control) with GABPA; 1.21 fold enrichment (6-mer frequency, TF over GST control) in the experiment with ERG; 1.22 fold enrichment (6-mer frequency, TF over GST control) in the experiment with ELF1; 1.29 fold enrichment (6-mer frequency, TF over GST control) with EHF. The binding signal was 1.41 fold enrichment (6-mer frequency, TF over GST control) with SPI1; 1.27 fold enrichment (6-mer frequency, TF over GST control) with SPIB; 1.24 fold enrichment (6-mer frequency, TF over GST control) with ELK3.

Consider AACGTT, for which the binding signal with FLI1 is 1.07 fold enrichment (6-mer frequency, TF over GST control); in the experiment with ELK1 it was 1.15 fold enrichment (6-mer frequency, TF over GST control); in the experiment with GABPA, 1.04 fold enrichment (6-mer frequency, TF over GST control); with ERG it was 1.15 fold enrichment (6-mer frequency, TF over GST control); with ELF1, 1.14 fold enrichment (6-mer frequency, TF over GST control); with EHF, 1.09 fold enrichment (6-mer frequency, TF over GST control). Moreover, the binding signal in the experiment with SPI1 was 1.06 fold enrichment (6-mer frequency, TF over GST control); with SPIB it was 1.15 fold enrichment (6-mer frequency, TF over GST control); with ELK3 it was 1.28 fold enrichment (6-mer frequency, TF over GST control).

Take ACTAAG: the binding signal with FLI1 was 1.04 fold enrichment (6-mer frequency, TF over GST control); with ELK1, 1.08 fold enrichment (6-mer frequency, TF over GST control); with GABPA, 1.11 fold enrichment (6-mer frequency, TF over GST control); with ERG, 1.02 fold enrichment (6-mer frequency, TF over GST control); with ELF1, 1.04 fold enrichment (6-mer frequency, TF over GST control); with EHF, 1.15 fold enrichment (6-mer frequency, TF over GST control). In addition, the binding signal was 1.12 fold enrichment (6-mer frequency, TF over GST control) in the experiment with SPI1; 1.14 fold enrichment (6-mer frequency, TF over GST control) in the experiment with SPIB; 1.07 fold enrichment (6-mer frequency, TF over GST control) in the experiment with ELK3.
